Source: PubChem BioAssay (NCI)
This is part of a sample that, as a whole, favours compounds with a hit. Of some 83,000 tested, about 20% had one in any assay.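 The endpoint reported here, percent growth, reads 100 for growth as untreated, 0 for no net growth and -100 for all cells dead.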 Values without a mark were called inactive. Calls of active or inactive are those of the source. Rule for the calls: active = growth percent below 10; inactive = the rest.

Assays:
Assay in all cases: NCI-60 one-dose screen, 48 h (100 = growth as untreated, 0 = no growth, -100 = all killed)
Details in all cases: 10 µM unless noted
RPMI-8226 leukemia = system: RPMI-8226 leukemia
OVCAR-8 ovarian = system: OVCAR-8 ovarian
OVCAR-5 ovarian = system: OVCAR-5 ovarian
OVCAR-4 ovarian = system: OVCAR-4 ovarian
SK-OV-3 ovarian = system: SK-OV-3 ovarian
IGROV1 ovarian = system: IGROV1 ovarian
OVCAR-3 ovarian = system: OVCAR-3 ovarian
HS 578T breast = system: HS 578T breast
NCI/ADR-RES ovarian = system: NCI/ADR-RES ovarian
T-47D breast = system: T-47D breast
BT-549 breast = system: BT-549 breast
MDA-MB-435 melanoma = system: MDA-MB-435 melanoma
SW-620 colon = system: SW-620 colon
MCF7 breast = system: MCF7 breast
HCT-116 colon = system: HCT-116 colon
HCC-2998 colon = system: HCC-2998 colon
KM12 colon = system: KM12 colon

SMILES	growth (RPMI-8226 leukemia)	growth (OVCAR-8 ovarian)	growth (OVCAR-5 ovarian)	growth (OVCAR-4 ovarian)	growth (SK-OV-3 ovarian)	growth (IGROV1 ovarian)	growth (OVCAR-3 ovarian)	growth (HS 578T breast)	growth (NCI/ADR-RES ovarian)	growth (T-47D breast)	growth (BT-549 breast)	growth (MDA-MB-435 melanoma)	growth (SW-620 colon)	growth (MCF7 breast)	growth (HCT-116 colon)	growth (HCC-2998 colon)	growth (KM12 colon)
C=C(C)[C@@H]1CCC[C@]2(C(=O)N3CCN(C)CC3)CC[C@]3(C)[C@@H](CC[C@@H]4[C@@]5(C)CC/C(=N\NC(=O)c6ccncc6)C(C)(C)[C@@H]5CC[C@]43C)[C@@H]12	78.2%	96.7%	80.1%	91.5%	109%	82.7%	95.5%	103%	99.3%	87.7%	105%	81.8%	81.2%	50.7%	97.8%	105%	85.4%
Clc1ccc(-c2cc(-c3ccccc3)nc(NCCNc3ccnc4cc(Cl)ccc34)n2)cc1	-25.3% (active)	-55.9% (active)	48.9%	-69.4% (active)	100%	-61.3% (active)	-90.6% (active)	-17.5% (active)	-63.4% (active)	11.8%	88.3%	-56.9% (active)	-63% (active)	-76.8% (active)	-79.4% (active)	-88.9% (active)	-5.53% (active)
CC1(C)NCCC[C@]2(C)[C@H]3CC[C@H]4[C@H]5[C@H](C(=O)/C=C/c6cccnc6)CCC[C@]5(CO)CC[C@@]4(C)[C@]3(C)CC[C@@H]12	13.1%	55.5%	74.8%	75.3%	108%	26.6%	60.1%	74.4%	82.4%	81.3%	88.2%	70.8%	7.51% (active)	22.1%	37.2%		39.8%
CC1=C(C(=O)Nc2ccccc2)C(c2ccc3c(c2)OCO3)NC(=S)N1 (stereo not given)	109%	104%	115%	114%	110%	103%	110%	105%		101%	88.1%	103%	107%	99.8%	93.2%	109%	103%
CCN1CCN(CC(=O)Nc2ccc(-c3cn4c(n3)sc3cc(Oc5ccnc(C(=O)NC)c5)ccc34)cc2)CC1	59.2%	92.4%	91.2%	87.5%	44.8%	84.8%	88.8%	94%	89%	32.8%	57.2%	10.1%	8.44% (active)	80.2%	1.48% (active)	117%	75.6%
COc1ccc(/C(C)=C(/c2ccc(OCCCN(C)C)cc2)c2ccc(OC(=O)c3ccccc3)cc2)cc1	62.6%		88.1%	99.8%	90.8%	93.6%	69.5%	55.4%	86.4%	49.7%	87%	85%	88.8%	31%	48.6%	88.3%	75.2%
COc1ccc(C(=O)Cn2c(C(=O)c3ccc(OC)cc3)nc3ccccc32)cc1	-7.09% (active)	31.3%	56.9%	47.6%	67.1%	26.9%	-10.4% (active)	-12% (active)	-24.1% (active)	29.9%	31%	-50% (active)	9.77% (active)	16%		21.5%	24.8%
CC/C=C\C[C@H](O)C/C=C1/C(=O)C=C[C@@H]1C/C=C\CCCC(=O)O	10.1%	20%	128%	74.8%	116%	99.2%	14.8%	85%	78.3%	12%	46.2%	36.9%	49.6%	13.9%	8.9% (active)	57.7%	41.6%
O=C(Cn1nnc2ccccc21)N/N=C/c1c[nH]c2ccccc12	45%	44.8%	71.9%	82%	65.7%	54.1%	22.4%	57.5%	47.6%	37.1%	52.4%	-15.9% (active)	25.3%	22%	26.9%		22.6%
Cc1n[nH]c2ccc(Br)cc2c1=O	98.1%	110%	102%	125%	98.6%	99.6%	109%	101%	110%	94.6%	95.7%	107%	113%	108%	98.7%	107%	95.9%
CN1CCN(CCOc2ccc(-c3cnc4c(-c5cccc(F)c5F)cnn4c3)cc2)CC1	-30.5% (active)	4.29% (active)	116%	-49.8% (active)	108%	81.7%	-52.6% (active)	103%	8.9% (active)	85.4%	50.4%	-66.1% (active)	-68.9% (active)	-23.8% (active)	-65% (active)	101%	-68.9% (active)
Cc1ccc(-c2csc(NC(=O)c3ccccc3CN3C(=O)c4ccccc4C3=O)n2)cc1	94.8%	93.5%	90.8%	111%	97.5%	96.5%	103%	98.8%	82.3%	97.1%	91.4%	95.3%	100%	94.3%	95.4%	98%	100%
O=S(=O)(NCCCNc1nccc(-c2c(-c3cccc(F)c3)nc3occn23)n1)c1ccc(F)cc1	37.3%	30.1%	89.9%	37%	54.5%	24.5%	55.3%	59%	42.4%	6.92% (active)	69.4%	25.6%	67.7%	60.1%		77.3%	40.4%
Cc1ccc(-c2nc(N3CCNCC3)c3oc(-c4ccc(C)cc4)nc3n2)cc1	-49.1% (active)	-69% (active)	78.4%	11.9%	86.2%	-77.1% (active)	-94.6% (active)	99.2%	-28.9% (active)	37.3%	83.4%	-77.1% (active)	-69.3% (active)	-73.1% (active)	-39.4% (active)	65.5%	-81.9% (active)
O=C(c1c[nH]c2ccccc12)c1n[nH]c(=S)n1-c1cccc(Br)c1	84.1%	93.5%	89.7%	87.1%	91.8%	60.6%	86.4%	93.8%	106%	26.1%	120%	102%	94.6%	33.4%	89.7%	38.8%	50.7%
O=C(NC(Cc1nnc2n(Cc3ccccc3)c(=O)c3c4c(sc3n12)CCCC4)c1ccccc1)c1ccccc1 (stereo not given)	123%	77.1%	86.7%	103%	110%		107%	101%	87.9%	102%	100%	105%	101%	97.9%	81.4%	108%	108%
